From PubChem BioAssay AID651610 (Broad Institute, 2012)
The whole screen tested about 360,000 compounds, of which about 3,900 (1.1%) were called active.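 The calls were made as follows: active = mean replicate inhibition score of at least 50 and every replicate individually at or above 50; inconclusive = only one of the two criteria met; inactive = mean below 50 and not all replicates reaching 50.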 The entries come from a sample that favours actives as a whole.

Experiment: inhibitors of HIV-1 Env-driven cell-cell fusion, primary screen, HeLa-JRFL effector, CEM21 target cells, luciferase (AID 651610);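 also: 0% = plate neutral controls and 100% = maraviroc near 300 nM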
Settings: active compounds read high; at 16.7 µM unless noted

inhibition, inactive:
O=C(C[C@@H]1CC[C@H]2NC[C@H](O)COC[C@@H]2O1)NCCN1CCCCC1 -8.63%
COc1ccc(NC(=O)N(C)C[C@@H]2OCCCC[C@@H](C)Oc3ccc(N(C)C)cc3C(=O)N([C@H](C)CO)C[C@@H]2C)cc1 7.61%
CCOC(=O)C1CCN(C(=O)COC(=O)C2CCN(S(=O)(=O)c3ccc4c(c3)OCCO4)CC2)CC1 29.3% [at 12.3 µM]
CCOC(=O)[C@]12CCC=C1N(CCC1=CCCCC1)C(=O)[C@H](CC(=O)NCc1ccc(C)o1)C2 -8.89% [at 12.3 µM]
C[C@H]1CCCCO[C@@H](CN(C)S(=O)(=O)c2ccc(Cl)cc2)[C@@H](C)CN([C@@H](C)CO)C(=O)c2cc(NS(=O)(=O)c3cn(C)cn3)ccc2O1 3.67%
COCCCNC(=O)C[C@H]1C[C@@]2(C(=O)OC)C(=C[C@H](C(C)(C)C)O[C@@H]2C)N(Cc2ccc3c(c2)OCO3)C1=O -14% [at 12.3 µM]
COc1ccc(N(CC(=O)Nc2cccc3ccccc23)S(C)(=O)=O)c(OC)c1 4.71% [at 12.3 µM]
C[C@H](CO)N1C[C@H](C)[C@H](CN(C)CC2CCCCC2)OCCCC[C@H](C)Oc2ccc(NC(=O)c3ccncc3)cc2C1=O -17.1%
O=C(C[C@H]1C[C@H]2c3cc(NC(=O)Nc4ccc(C(F)(F)F)cc4)ccc3O[C@H]2[C@@H](CO)O1)NCCc1ccccc1 6.45%
C[C@@H]1CN([C@H](C)CO)C(=O)Cc2cc(NC(=O)c3ccncc3)ccc2O[C@H]1CN(C)Cc1ccc(-c2ccccc2)cc1 18.5%
CCc1c(C)nc(SCC(=O)NC2CCCC2)[nH]c1=O -1.14% [at 12.3 µM]
Cc1ccc(C(c2nnnn2CS(=O)(=O)c2ccc(C)cc2)N2CCC(C)CC2)cc1 (stereo unspecified) 53.3% [at 12.3 µM]
COCC(=O)N1C[C@H](C)[C@@H](OC)CN(C)C(=O)c2cc(NC(=O)c3ccc(OC)cc3)ccc2OC[C@H]1C -0.959%
CC(C)NC(=O)N(C)C[C@@H]1Oc2ncc(C#Cc3ccncc3)cc2C(=O)N([C@@H](C)CO)C[C@@H]1C -8.31%
O=C(C[C@H]1C[C@@H]2c3cc(NS(=O)(=O)c4ccc(F)cc4)ccc3O[C@@H]2[C@H](CO)O1)NCc1cccc(F)c1 54.4%
CCCCn1nnnc1C(c1ccccc1)N1CCN(c2ccccc2OC)CC1 (stereo unspecified) 6.77% [at 12.3 µM]
Cc1cc(NC(=O)c2ccco2)c(=O)n(Cc2c(F)cccc2Cl)c1 -1.03% [at 12.3 µM]

inhibition, active:
NC(Cc1ccc(F)cc1)c1csc(Nc2nncc3ccccc23)n1 (stereo unspecified) 58.7% [at 12.3 µM]
COC(=O)C1CCN(C(=O)COC(=O)c2cc(S(=O)(=O)N3CCOCC3)ccc2C)CC1 72.4% [at 12.3 µM]
CCN1C(=O)[C@H]2[C@@H](c3ccc(C)cc3)N3C(=O)N(c4cccc(Br)c4)C(=O)[C@@]3(CC)[C@H]2C1=O 82.7% [at 12.3 µM]
COC(=O)C1(C(=O)OC)C[C@H](c2ccccc2)N(Cc2ccccc2OC)[C@@H]1c1ccccc1 84.1% [at 12.3 µM]
